The values below come from PubChem BioAssay (NCATS).

Test [1] addresses Estrogen receptor (Homo sapiens) (UniProt P03372). The test can be described thus: qHTS assay for small molecule antagonists of estrogen receptor alpha signaling (AID 588513; active means well fitted curve in the direction sought with a large enough effect in the signal ratio, with a control signal flat, not every such curve was filed as active; the % refers to the signal ratio; further: on the % scale 0 is the no-effect control and ±100 the full control effect). The method, boiled down:
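Fluorescence from CCF4 substrate after 2 h at room temperature gave reporter activity; cells had been exposed to compound and 0.5nM 17-beta-estradiol for 18 h at 37 C. Hill-equation fitting yielded IC50 and maximal response.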
On the technique in general: In qHTS, concentration-response curves come from the screen itself.

Test [2] shares this target. The test can be described thus: qHTS assay for small molecule agonists of estrogen receptor alpha signaling (AID 588514).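 Further: 0% = vehicle only and 100% = reference agonist; nearly all actives have a fitted effect of over 70% in size.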 In short, it runs like this: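 ER-alpha-UAS-bla GripTite HEK 293 cells in medium with 2% charcoal/dextran-treated FBS were treated with compound titrations at 37 C for 18 hrs; beta-lactamase reporter read by CCF4 fluorescence after 2 hrs at RT.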
The target of test [3] is Bile acid receptor (Homo sapiens) (UniProt Q96RI1). The test can be described thus: qHTS assay for small molecule antagonists of farnesoid X receptor signaling (AID 588526). Further: on the % scale 0 is the no-effect control and ±100 the full control effect. The method, boiled down: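 Concentration-response titrations were fitted to the Hill equation for half-maximal inhibition and maximal response, with data normalised to 50 uM chenodeoxycholic acid and DMSO control wells. Cells: FXR-UAS-bla HEK293T, dialyzed FBS.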
Bile acid receptor (Homo sapiens), sequence (Q96RI1 whole entry, looked up): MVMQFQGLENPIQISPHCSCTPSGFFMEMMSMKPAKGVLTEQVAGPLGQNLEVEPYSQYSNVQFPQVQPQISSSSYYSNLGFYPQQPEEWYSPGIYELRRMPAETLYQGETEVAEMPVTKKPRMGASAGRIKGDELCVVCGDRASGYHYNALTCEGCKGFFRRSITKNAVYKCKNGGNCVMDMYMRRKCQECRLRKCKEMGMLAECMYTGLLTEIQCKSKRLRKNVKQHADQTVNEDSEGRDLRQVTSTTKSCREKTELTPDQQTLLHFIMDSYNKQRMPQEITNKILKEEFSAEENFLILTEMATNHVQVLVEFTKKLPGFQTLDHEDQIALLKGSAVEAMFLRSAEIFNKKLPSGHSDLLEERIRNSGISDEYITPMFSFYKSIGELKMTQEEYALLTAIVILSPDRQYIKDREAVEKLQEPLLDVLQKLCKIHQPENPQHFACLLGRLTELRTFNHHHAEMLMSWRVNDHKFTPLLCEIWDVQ

Test [4] addresses Peroxisome proliferator-activated receptor gamma (Homo sapiens) (UniProt P37231). The test is described as follows: qHTS assay for small molecule agonists of peroxisome proliferator-activated receptor gamma signaling (AID 588536; active means well fitted curve in the direction sought with a large enough effect in the signal ratio, with a control signal flat, not every such curve was filed as active; the % refers to the signal ratio;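 further: 0% = DMSO basal wells and 100% = rosiglitazone at 2 µM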). In short, it runs like this:
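PPAR-gamma-UAS-bla HEK293 cells in medium with 1% charcoal/dextran-treated FBS were exposed to compounds for 16 h at 37 C. Beta-lactamase activity was read with CCF4 substrate (405 nm excitation, 460/530 nm emission).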

Test [5] in a line: qHTS assay for small molecule agonists of retinoid X receptor alpha signaling (AID 588544).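 On activation: 0% = DMSO basal wells and 100% = reference agonist.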 Conditions: HEK293T RXRa-UAS-bla, beta-lactamase reporter, 18 h; 530 nm emission.
Test [6] deals with Retinoic acid receptor RXR-alpha (Homo sapiens) (UniProt P19793). The description is as above.
Retinoic acid receptor RXR-alpha (Homo sapiens), sequence (P19793 whole entry, looked up): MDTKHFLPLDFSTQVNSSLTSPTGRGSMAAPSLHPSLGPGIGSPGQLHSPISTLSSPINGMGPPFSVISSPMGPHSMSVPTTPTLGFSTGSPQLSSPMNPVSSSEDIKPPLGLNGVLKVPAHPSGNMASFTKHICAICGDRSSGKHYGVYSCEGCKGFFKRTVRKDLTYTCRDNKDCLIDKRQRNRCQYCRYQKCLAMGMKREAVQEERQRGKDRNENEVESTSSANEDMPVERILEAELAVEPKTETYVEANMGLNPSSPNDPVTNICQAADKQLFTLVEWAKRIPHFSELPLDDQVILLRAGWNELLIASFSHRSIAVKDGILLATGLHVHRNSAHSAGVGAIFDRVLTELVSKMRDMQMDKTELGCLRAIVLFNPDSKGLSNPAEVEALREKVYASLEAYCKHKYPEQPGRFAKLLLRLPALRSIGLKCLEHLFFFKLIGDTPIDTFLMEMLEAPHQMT
Test [7] addresses Thyroid hormone receptor beta (Homo sapiens) (UniProt P10828). The test can be described thus: qHTS assay for small molecule agonists of thyroid hormone receptor beta signaling (AID 588545). In short, it runs like this: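 Cells (2500/well) were seeded, incubated 4 hrs at 37 C, dosed with a compound series, incubated 18 hrs, loaded with CCF4 dye for 2 hrs at RT, then read for fluorescence. Data were scaled between DMSO (0%) and 10 nM T3 (100%).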

Test [8] is described as follows: qHTS assay for small molecule antagonists of retinoid X receptor alpha signaling (AID 588546; active means well fitted inhibition curve with a large enough effect in the signal ratio, with a control signal flat, not every such curve was filed as active; the % refers to the signal ratio;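 further: cells stimulated with 9-cis-retinoic acid as agonist; on the % scale 0 is the no-effect control and ±100 the full control effect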). The settings on record: HEK293T RXRa-UAS-bla, beta-lactamase ratio, antagonist mode; measured here: W530 green channel, cytotoxicity proxy. The method, boiled down:
(§1)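 Beta-lactamase reporter inhibition, read as CCF4 fluorescence ratio (ex 405, em 460/530 nm) after 2 h at RT. HEK293T UAS-bla cells, 2500/well, were stimulated with 9-cis-RA at 500 or 100 nM final alongside test compound for 18 h at 37 C.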

In test [9] the target is Retinoic acid receptor RXR-alpha (Homo sapiens) (UniProt P19793). The description is as above. The settings on record: HEK293T RXRa-UAS-bla, beta-lactamase ratio, antagonist mode. The method, boiled down: as §1
Test [10] deals with Ubiquitin carboxyl-terminal hydrolase 1 (Homo sapiens) (UniProt O94782). The test is described as follows: Inhibitors of USP1/UAF1: Pilot qHTS (AID 504865; active means well fitted inhibition curve with a large enough effect; further: nearly all actives have a fitted effect of over 35% in size; further: potency means the concentration at half of the fitted maximal effect). The method, boiled down: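 In 50mM HEPES pH 7.8 containing 0.5mM EDTA, 1mM TCEP, 0.1 mg/ml BSA and 0.01% Tween-20, 1nM USP1/UAF1 is exposed to compound for 15 min, then Ub-Rho (150nM final) is added and fluorescence is read over time.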
Ubiquitin carboxyl-terminal hydrolase 1 (Homo sapiens), sequence (O94782 whole entry, looked up): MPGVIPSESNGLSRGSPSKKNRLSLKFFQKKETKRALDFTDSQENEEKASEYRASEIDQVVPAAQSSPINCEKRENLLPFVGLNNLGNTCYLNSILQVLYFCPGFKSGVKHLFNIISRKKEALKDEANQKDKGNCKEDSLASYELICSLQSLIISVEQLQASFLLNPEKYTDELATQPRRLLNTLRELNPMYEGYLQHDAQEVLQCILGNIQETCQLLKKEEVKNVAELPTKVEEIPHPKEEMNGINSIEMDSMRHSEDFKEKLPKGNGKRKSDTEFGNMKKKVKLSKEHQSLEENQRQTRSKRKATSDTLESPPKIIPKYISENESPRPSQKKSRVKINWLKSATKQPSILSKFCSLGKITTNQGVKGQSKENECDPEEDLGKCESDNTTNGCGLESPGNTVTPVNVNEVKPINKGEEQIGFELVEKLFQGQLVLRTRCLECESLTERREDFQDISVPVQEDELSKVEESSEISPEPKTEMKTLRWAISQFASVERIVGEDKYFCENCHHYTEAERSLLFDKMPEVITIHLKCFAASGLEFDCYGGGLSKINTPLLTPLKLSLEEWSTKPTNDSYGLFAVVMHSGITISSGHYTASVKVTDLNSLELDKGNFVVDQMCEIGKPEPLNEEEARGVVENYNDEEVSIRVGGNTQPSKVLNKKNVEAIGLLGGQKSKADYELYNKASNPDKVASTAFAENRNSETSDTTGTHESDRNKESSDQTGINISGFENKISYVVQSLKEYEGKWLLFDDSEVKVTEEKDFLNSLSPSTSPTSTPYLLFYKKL

In test [11] the target is Glucocorticoid receptor (Homo sapiens) (UniProt P04150). The test is described as follows: qHTS assay for small molecule agonists of glucocorticoid receptor signaling (AID 588532; active means well fitted curve in the direction sought with a large enough effect in the signal ratio, with a control signal flat; the % refers to the signal ratio;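 further: 100% = dexamethasone at 0.1 µM and 0% = DMSO only wells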). Conditions: HeLa MMTV-bla, beta-lactamase ratio, agonist, 18 h; stronger effect = higher value; percent of dexamethasone control, DMSO zero. In short, it runs like this:
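Titration series, up to 92 uM, applied to GRE-bla HeLa cells for 18 h at 37 C. Detection by CCF4 FRET substrate after 2 h at RT.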

Test [12] has the same target. The test is described as follows: qHTS assay for small molecule antagonists of glucocorticoid receptor signaling (AID 588533; active means well fitted inhibition curve with a large enough effect in the signal ratio, with a control signal flat, not every such curve was filed as active; the % refers to the signal ratio;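 further: cells stimulated with 2 nM dexamethasone as agonist; on the % scale 0 is the no-effect control and ±100 the full control effect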). The method, boiled down: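 Antagonist-mode qHTS: compound titrations added to GRE-bla HeLa cells, then dexamethasone 2 nM final; 18 h, 37 C. CCF4 FRET fluorescence normalized to dexamethasone and DMSO; IC50 from Hill fit.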
A short description of test [13]: qHTS assay for small molecule antagonists of peroxisome proliferator-activated receptor delta signaling (AID 588535; active means well fitted inhibition curve with a large enough effect in the signal ratio, with a control signal flat, not every such curve was filed as active; the % refers to the signal ratio;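 on max response: cells co-treated with a PPAR-delta agonist as stimulator during compound exposure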). Conditions: HEK293T PPARd-UAS-bla, beta-lactamase FRET ratio, 18 h; 460 nm channel. In short, it runs like this:
(§2)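 GeneBLAzer PPAR-delta-UAS-bla HEK293T cells in medium with 2% charcoal/dextran FBS were preincubated 5 hrs at 37 C, then given compounds, incubated 18 hrs at 37 C, and read by CCF4 beta-lactamase fluorescence; IC50 from Hill fits.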

Test [14] concerns the target Peroxisome proliferator-activated receptor delta (Homo sapiens) (UniProt Q03181). Described as above. The method, boiled down:
as §2

For test [15], the target named is Vitamin D3 receptor (Homo sapiens) (UniProt P11473). The test can be described thus: qHTS assay for small molecule agonists of vitamin D receptor signaling (AID 588543).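 Further: 0% = DMSO basal and 100% = reference agonist control.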 In short, it runs like this: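 Reporter cells (HEK293T, VDR-UAS-bla) were seeded in medium with 2% charcoal-stripped serum and incubated 5 h, then compounds in concentration series were added for 16 h at 37 °C. Stimulation was scaled between DMSO basal and 50 nM 1α,25-dihydroxyvitamin D3.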
Vitamin D3 receptor (Homo sapiens), sequence (P11473 whole entry, looked up): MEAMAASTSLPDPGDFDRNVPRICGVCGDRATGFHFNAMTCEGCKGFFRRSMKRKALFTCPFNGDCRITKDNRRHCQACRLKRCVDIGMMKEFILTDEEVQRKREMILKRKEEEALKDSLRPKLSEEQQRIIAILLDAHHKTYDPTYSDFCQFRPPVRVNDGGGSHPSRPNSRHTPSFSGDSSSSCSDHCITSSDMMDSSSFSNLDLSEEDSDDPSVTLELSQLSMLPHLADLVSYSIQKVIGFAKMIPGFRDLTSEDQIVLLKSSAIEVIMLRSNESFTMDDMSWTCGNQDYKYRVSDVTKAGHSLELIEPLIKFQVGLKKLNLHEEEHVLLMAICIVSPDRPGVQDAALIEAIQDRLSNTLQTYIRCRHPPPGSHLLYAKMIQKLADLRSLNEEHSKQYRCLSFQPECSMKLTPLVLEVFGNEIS

The target is the same in test [16]. The test can be described thus: qHTS assay for small molecule antagonists of vitamin D receptor signaling (AID 588541). The method, boiled down:
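VDR-UAS-bla HEK293T cells (2000/well, 2% charcoal-stripped FBS) were treated with titrated compounds plus 1-alpha,25-dihydroxyvitamin D3 (50 nM or 3 nM final) for 16 h at 37 C. CCF4 beta-lactamase fluorescence was read; Hill fits gave IC50.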

Test [17] addresses Peroxisome proliferator-activated receptor gamma (Homo sapiens) (UniProt P37231). The test is described as follows: qHTS assay for small molecule antagonists of peroxisome proliferator-activated receptor gamma signaling (AID 588537; active means well fitted inhibition curve with a large enough effect in the signal ratio, with a control signal flat, not every such curve was filed as active; the % refers to the signal ratio;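 further: reporter cells co-stimulated with 50 nM rosiglitazone agonist during compound treatment; % of control where 0% means no effect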). In short, it runs like this: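 PPAR-gamma-UAS-bla HEK293 cells (3000/well, 1% charcoal/dextran-stripped FBS) were preincubated 6-6.5 h at 37 C, given titrated compounds, then stimulated with 50 nM rosiglitazone for 16 h. Beta-lactamase activity was read with CCF4 dye; IC50 came from Hill fits.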

Where “and” joins values, the source holds several entries; their conditions need not be identical. Identical values can stand only once. Records with an inconclusive call do not appear. Calls of active or inactive are those of the source. Unless noted, the call rests on the fitted dose curve.

Peroxisome proliferator-activated receptor delta (Homo sapiens), sequence (Q03181 whole entry, looked up): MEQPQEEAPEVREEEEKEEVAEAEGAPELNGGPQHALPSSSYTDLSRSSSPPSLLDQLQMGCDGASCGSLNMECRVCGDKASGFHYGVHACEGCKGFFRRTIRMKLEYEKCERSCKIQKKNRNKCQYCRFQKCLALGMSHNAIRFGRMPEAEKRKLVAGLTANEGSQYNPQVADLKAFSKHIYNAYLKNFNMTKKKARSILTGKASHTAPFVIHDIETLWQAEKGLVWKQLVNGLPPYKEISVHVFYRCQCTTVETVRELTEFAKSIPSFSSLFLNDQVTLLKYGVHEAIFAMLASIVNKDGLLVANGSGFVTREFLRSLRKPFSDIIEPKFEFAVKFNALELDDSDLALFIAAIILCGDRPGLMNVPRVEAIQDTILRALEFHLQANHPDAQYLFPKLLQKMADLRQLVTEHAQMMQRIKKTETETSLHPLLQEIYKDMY
Estrogen receptor (Homo sapiens), sequence (P03372 whole entry, looked up): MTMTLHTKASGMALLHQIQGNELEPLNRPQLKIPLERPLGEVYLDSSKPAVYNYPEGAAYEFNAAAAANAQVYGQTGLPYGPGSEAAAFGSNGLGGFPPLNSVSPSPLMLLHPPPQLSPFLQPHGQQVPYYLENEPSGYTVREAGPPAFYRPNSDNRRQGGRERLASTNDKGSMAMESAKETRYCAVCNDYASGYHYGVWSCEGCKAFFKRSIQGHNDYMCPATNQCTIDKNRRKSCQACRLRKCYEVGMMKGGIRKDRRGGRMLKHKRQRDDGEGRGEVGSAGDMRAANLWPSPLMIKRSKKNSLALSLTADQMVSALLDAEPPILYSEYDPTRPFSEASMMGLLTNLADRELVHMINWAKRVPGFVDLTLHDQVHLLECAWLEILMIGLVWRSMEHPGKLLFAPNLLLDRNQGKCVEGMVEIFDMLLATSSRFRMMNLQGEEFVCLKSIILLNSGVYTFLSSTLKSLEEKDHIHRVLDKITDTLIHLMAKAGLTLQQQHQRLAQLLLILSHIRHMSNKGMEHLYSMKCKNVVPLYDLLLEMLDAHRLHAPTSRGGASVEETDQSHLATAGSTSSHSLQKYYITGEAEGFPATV
Peroxisome proliferator-activated receptor gamma (Homo sapiens), sequence (P37231 whole entry, looked up): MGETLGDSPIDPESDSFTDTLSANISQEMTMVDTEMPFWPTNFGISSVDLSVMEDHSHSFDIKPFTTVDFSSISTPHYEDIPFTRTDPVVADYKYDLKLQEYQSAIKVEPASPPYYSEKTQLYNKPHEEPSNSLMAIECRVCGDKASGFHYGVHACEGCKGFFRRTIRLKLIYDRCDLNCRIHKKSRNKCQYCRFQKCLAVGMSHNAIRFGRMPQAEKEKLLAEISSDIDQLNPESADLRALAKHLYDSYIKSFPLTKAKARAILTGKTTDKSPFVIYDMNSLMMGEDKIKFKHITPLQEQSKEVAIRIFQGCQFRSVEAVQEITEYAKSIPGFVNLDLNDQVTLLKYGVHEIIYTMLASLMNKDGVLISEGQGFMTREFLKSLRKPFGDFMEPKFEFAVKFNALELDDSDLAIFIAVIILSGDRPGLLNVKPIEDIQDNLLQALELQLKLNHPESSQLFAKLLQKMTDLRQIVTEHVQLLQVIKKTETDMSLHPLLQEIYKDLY
Thyroid hormone receptor beta (Homo sapiens), sequence (P10828 whole entry, looked up): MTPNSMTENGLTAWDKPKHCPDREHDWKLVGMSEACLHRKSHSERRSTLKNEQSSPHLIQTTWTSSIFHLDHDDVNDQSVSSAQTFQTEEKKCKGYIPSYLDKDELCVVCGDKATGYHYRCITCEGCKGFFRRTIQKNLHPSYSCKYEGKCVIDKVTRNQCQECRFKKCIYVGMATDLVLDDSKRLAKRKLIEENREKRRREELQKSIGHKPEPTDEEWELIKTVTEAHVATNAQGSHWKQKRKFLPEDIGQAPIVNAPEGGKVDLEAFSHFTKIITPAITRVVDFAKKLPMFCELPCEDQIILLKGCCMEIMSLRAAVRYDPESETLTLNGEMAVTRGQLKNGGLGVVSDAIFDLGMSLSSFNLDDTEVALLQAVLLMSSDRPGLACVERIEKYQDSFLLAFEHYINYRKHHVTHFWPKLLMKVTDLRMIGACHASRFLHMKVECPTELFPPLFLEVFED
Glucocorticoid receptor (Homo sapiens), sequence (P04150 whole entry, looked up): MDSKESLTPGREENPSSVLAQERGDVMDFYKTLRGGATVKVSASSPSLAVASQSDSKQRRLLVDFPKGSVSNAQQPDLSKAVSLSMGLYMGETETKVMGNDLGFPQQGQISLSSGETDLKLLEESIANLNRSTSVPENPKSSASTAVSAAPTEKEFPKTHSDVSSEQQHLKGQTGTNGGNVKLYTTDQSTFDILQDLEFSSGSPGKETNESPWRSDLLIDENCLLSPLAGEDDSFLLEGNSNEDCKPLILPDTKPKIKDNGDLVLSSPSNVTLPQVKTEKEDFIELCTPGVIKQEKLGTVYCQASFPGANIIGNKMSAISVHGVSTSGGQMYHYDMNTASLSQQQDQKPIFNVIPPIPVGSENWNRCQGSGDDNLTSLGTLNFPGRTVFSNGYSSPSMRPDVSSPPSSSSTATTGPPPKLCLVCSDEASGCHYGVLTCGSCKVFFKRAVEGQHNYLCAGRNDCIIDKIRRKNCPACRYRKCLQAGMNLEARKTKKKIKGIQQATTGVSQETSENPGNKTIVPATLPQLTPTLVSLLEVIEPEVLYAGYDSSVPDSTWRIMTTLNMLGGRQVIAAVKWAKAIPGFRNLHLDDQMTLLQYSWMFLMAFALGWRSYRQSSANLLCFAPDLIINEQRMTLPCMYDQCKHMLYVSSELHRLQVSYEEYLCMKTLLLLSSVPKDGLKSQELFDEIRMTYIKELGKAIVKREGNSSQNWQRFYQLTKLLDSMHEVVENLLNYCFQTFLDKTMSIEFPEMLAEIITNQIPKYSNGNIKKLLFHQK

With `CC1=C2[C@@H]([C@H](C)CC[C@H]2/C=C(\C)C(=O)O)[C@H](O)C1`, the call in test [1], in [4], in test [6] and in test [7] was inactive. The Potency result in [2] and in [3] was “inactive” in each case. Further, the max response in [5] was 29.1%; in test [8], 6.79%; in test [9], -2.22% (inactive).
Regarding `CCCCC(CC)COC(=O)CC(C(=O)OCC(CC)CCCC)S(=O)(=O)O` (stereo not drawn), in test [10], the Potency was 50.1 µM (active). The activation in test [11] is -0.211% (inactive). Moreover, the molecule was classed as inactive in test [12], in test [14], in test [15] and in test [7]. In test [13], the max response turned out to be 46.2%.
In the case of `CC(NNC(=O)c1ccccc1)c1ccccc1` (stereo not drawn), the Potency entry in test [10] is “inactive”.
`Cc1c(C)c2c(c(C)c1O)CC[C@@](C)(CCC[C@@H](C)CCC[C@@H](C)CCCC(C)C)O2`: in test [10], the Potency entry is “inactive”.
Consider `O=CCCCC=O`, for which the molecule was called inactive in test [1], in [14], in test [16], in test [15], in test [6] and in [7]. In addition, the Potency entry in [2] and in test [3] was “inactive” each time. Also, in [11], the activation was 5.8% (inactive). The max response in [13] was 37.6%; in test [5], 18.3%; in test [8] it was -9.66%; in test [9] it was 27.6% (inactive).
For the molecule `Nc1ccn([C@H]2CS[C@@H](CO)O2)c(=O)n1`, the activation in [11] was -2.07% (inactive). Further, the call in test [12], in test [14], in test [4], in test [16], in test [15] and in test [6] was inactive. Further, in test [7], the outcome was inactive. Moreover, the max response in test [13] was -4.56%; in [5] it was 1%; in [8], -4.12%; in test [9] it was 12.8% (inactive).
As to `CCCCCCCC/C=C\CCCCCCCC(=O)O`, the Potency in test [10] is 35.5 µM (active). In addition, the outcome in [1], in [12], in test [14], in test [4], in test [6] and in [7] was inactive. Also, the Potency entry in test [2] and in test [3] was “inactive” each time. Also, in test [11], the activation was -2.91% (inactive) and 1.43% (inactive). The max response in test [13] is 18% and 10.3%; in test [5], -22.4% and -10.3%; in [8], -6.26% and -12.6%; in [9] it was 31.8% (inactive) and 3.81% (inactive).
Consider `CCCCCCCCCCCCCCCC(=O)OCC(COC(=O)CCCCCCCCCCCCCCC)OC(=O)CCCCCCCCCCCCCCC`, for which, in test [10], the Potency result was “inactive”.
With `Cc1cc(/C=C/c2ccc3cc(N(C)C)ccc3[n+]2C)c(C)n1-c1ccccc1`, the Potency in test [10] was 44.7 µM (active).
On to `Nc1ncnc2c1ncn2[C@@H]1O[C@H](COP(=O)(O)OP(=O)(O)OP(=O)(O)O)[C@@H](O)[C@H]1O`, for which the Potency result in [10] was “inactive”.
For the molecule `O=C(O)CCC(=O)C(=O)O`, the Potency entry in test [10] and in test [2] was “inactive” throughout. Also, the result in [1], in [12], in test [4], in [17], in [16] and in test [15] was inactive. Moreover, the result in test [6] and in test [7] was inactive. Further, in [11], the activation was -1.14% (inactive). Further, the max response was -2.92% in [5], -14.3% in [8] and 8.74% (inactive) in test [9].
For the molecule `CCOC(C)=O`, the Potency result in test [10] and in test [2] was “inactive” throughout. Besides, the call in [1], in test [12], in [14], in [4], in [17] and in test [16] was inactive. Besides, the molecule was classed as inactive in [15], in [6] and in [7]. For the same molecule, the activation in test [11] was -2.25% (inactive). The max response in test [13] was -20.7%; in test [5] it was -19.8%.
As for `IC(I)I`, the Potency result in [10] and in [3] was “inactive” throughout. In addition, the activation in test [11] is 16.8% (inactive) and -7.64% (inactive). The call in [12], in test [14], in test [4], in test [17], in test [6] and in test [7] was inactive. Moreover, the max response in test [13] was 3.49% and 21.3%; in [5], 19.8%; in test [8], -9.02% and 2.26%; in test [9], 21.1% (inactive) and -13.8% (inactive).
For the molecule `O=S(=O)(O)c1ccc2c(N=Nc3ccc(S(=O)(=O)O)c4ccccc34)c(O)c(S(=O)(=O)O)cc2c1`, the Potency in [10] was 17.8 µM (active).
For `CCCCC(C)(O)C/C=C/[C@H]1[C@H](O)CC(=O)[C@@H]1CCCCCCC(=O)OC` (stereo partly drawn), the Potency entry in test [10] was “inactive”.
For `Cc1ccccc1OCC(O)CNCCOc1ccc(C(N)=O)cc1` (stereo not drawn), in [10], the Potency entry is “inactive”.
Same read-out and setting: under `CC(C)(C)C(=O)OCOC(=O)[C@@H]1N2C(=O)[C@@H](N=CN3CCCCCC3)[C@H]2SC1(C)C` stands “inactive”.
Regarding `CCCCC/C=C\C/C=C\CCCCCCCC(=O)O`, the molecule was called inactive in [1], in [14], in test [17], in test [16], in [15] and in test [6]. For the same molecule, the outcome in test [7] was inactive. For the same molecule, the Potency entry in test [2] and in test [3] was “inactive” each time. In addition, the max response in test [13] is 53% and -23.8%; in test [5], -2.55%; in test [8], 2.1%; in [9], 12.5% (inactive).
